About 83,000 compounds went through this panel and 20% of them were active in at least one assay; those are over-represented in the sample as a whole.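 How to read the values: 0–100, growth inhibition (40 = 60% inhibited); 0, no net growth; -100 to 0, cell death (-40 = 40% of starting cells died; -100 = all dead).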 Activity calls are given as the source filed them. Rule for the calls: active = growth percent below 10; inactive = the rest.
Assays:
Assay in all cases: NCI-60 one-dose screen, 48 h (100 = growth as untreated, 0 = no growth, -100 = all killed)
Settings in all cases: 10 µM
[1] = system: NCI-H23 lung
[2] = system: NCI-H226 lung
[3] = system: NCI-H322M lung
[4] = system: HOP-62 NSCLC
[5] = system: NCI-H460 lung
[6] = system: HOP-92 NSCLC
[7] = system: NCI-H522 lung
[8] = system: A549/ATCC NSCLC
[9] = system: 786-0 renal
[10] = system: COLO 205 colon

Measured: growth

CCOc1ccc2ncc(C#Cc3cncc(C(=O)Nc4ccc(CN5CCN(C)CC5)c(C(F)(F)F)c4)c3)n2n1
active: [1] -70% | [2] -59.1% | [3] -76% | [4] -46.8% | [5] -52.9% | [6] -46.6% | [7] -41.3% | [8] -33.9% | [9] -43.8% | [10] -45.8%

N[C@@H](CSSC[C@H](N)C(=O)Nc1ccc(OCC2CCCC2)cc1)C(=O)Nc1ccc(OCC2CCCC2)cc1
active: [1] -92.9% | [2] -72.5% | [3] -99.5% | [4] -90.7% | [5] -77.1% | [6] -72.8% | [7] -93.2% | [8] -90.7% | [9] -59.9% | [10] -92.5%

C#CCNC(=O)[C@]12CCC(C)(C)C[C@H]1C1=CC[C@@H]3[C@@](C)(CCC#N)[C@H](C(=C)C)CC[C@@]3(C)[C@]1(C)CC2
inactive: [1] 58.2% | [2] 76.5% | [3] 77.1% | [4] 68.5% | [5] 66.9% | [6] 26.4% | [7] 64.5% | [8] 40.1% | [9] 74.6% | [10] 68%

CC(=O)c1ccc(Nc2nc(SCCC(C)C)nc(-c3ccc(F)cc3)c2C#N)cc1
inactive: [1] 53.2% | [3] 41.4% | [4] 41.1% | [5] 11.4% | [7] 72.8% | [8] 18.8% | [10] 77.2%
active: [2] 5.36% | [6] 3.49% | [9] 2.71%

C/C(=C\CSc1ccccc1C(=O)O)CCCC(C)CCCC(C)CCCC(C)C (stereo not given)
inactive: [1] 35.5% | [2] 77.5% | [3] 65.8% | [4] 57.6% | [5] 39.6% | [6] 71.4% | [7] 23.3% | [8] 41.3% | [9] 67.3% | [10] 87.8%

O=C(Nc1ccc(Cl)c([N+](=O)[O-])c1)Nc1ccc(Cl)c([N+](=O)[O-])c1
active: [1] -14.3% | [2] -4.77% | [5] 9.48% | [6] -34.2% | [10] 2.69%
inactive: [3] 27.7% | [4] 30.5% | [7] 28.1% | [8] 26.1% | [9] 10.7%

O/N=C(\CSc1nnc(-c2c[nH]c3ccccc23)n1-c1ccccc1)c1ccc(Br)cc1
inactive: [1] 14.1% | [9] 34.7%
active: [2] 6.3% | [3] -72.7% | [4] -54.8% | [5] -21.9% | [6] -11.2% | [7] -29.7% | [8] -18.2% | [10] -41.2%

O=C(Cn1nc(-c2ccccc2)ccc1=O)NN1C(=O)c2ccccc2C1=O
inactive: [1] 105% | [2] 101% | [3] 117% | [4] 102% | [5] 99.7% | [6] 125% | [7] 77.5% | [8] 108% | [9] 103% | [10] 131%

O=C1NC(=NC23CC4CC(CC(C4)C2)C3)N/C1=C\c1ccc2ncsc2c1
active: [1] -10.3% | [2] -4% | [3] 4.94% | [4] 9.31% | [5] 7.74% | [6] 5.85% | [7] -7.87% | [10] -29.6%
inactive: [8] 16.5% | [9] 16.1%

Cc1ccc(F)cc1N/C=c1\s/c(=C(\C#N)C(=O)Nc2ccccc2)n(-c2ccccc2)c1=O
inactive: [1] 58% | [2] 20.3% | [3] 81.8% | [4] 51.8% | [5] 71.7% | [6] 27.6% | [7] 74.7% | [8] 37.7% | [9] 34.6% | [10] 99%

CC(=O)Nc1ccc(-c2cn(-c3cccc(C(=O)Nc4ccc(F)c(C(F)(F)F)c4)c3)nn2)cn1
active: [5] -47.1%
inactive: [1] 23.6% | [2] 26.4% | [3] 54.3% | [4] 87.7% | [6] 65.6% | [7] 62.3% | [8] 54.3% | [9] 79.9% | [10] 46%

N#Cc1c(NC(=O)c2ccc(C(F)(F)F)cc2)sc2c1CCC(=O)C2
inactive: [3] 22.3%
active: [1] -56.9% | [2] -21.2% | [4] -37.7% | [5] 0.648% | [6] -57% | [7] -57.3% | [8] -41.9% | [9] -8.91% | [10] -95.3%

CN(C)CCNC(=O)OCCCCOc1cc(O)c2c(=O)cc(-c3ccccc3)oc2c1
active: [1] -2.08% | [3] -31.2% | [4] 2.14% | [5] -33.9% | [6] -42.6% | [7] -77% | [8] 4.88% | [9] -34.5% | [10] -46.4%
inactive: [2] 12.1%
